The supplement of paper PMC11732987, “Enantioselective OTUD7B fragment discovery through chemoproteomics screening and high-throughput optimisation” (Communications Chemistry, 2025)
Values without a mark were called inactive.

Tests used:
Test in all cases: log2 ratio of Biotin-Ahx-Ub-VS probe labelling (fragment/DMSO); higher = less target engagement (more negative = stronger competition), active = hit call of the paper (q ≤ 0.05, log2 ratio ≤ -1)
Conditions in all cases: compound concentration: 200 uM; treatment time: 3 h
USP19 = molecular target: T1, USP19 (UniProt O94966)
T1 sequence (whole entry): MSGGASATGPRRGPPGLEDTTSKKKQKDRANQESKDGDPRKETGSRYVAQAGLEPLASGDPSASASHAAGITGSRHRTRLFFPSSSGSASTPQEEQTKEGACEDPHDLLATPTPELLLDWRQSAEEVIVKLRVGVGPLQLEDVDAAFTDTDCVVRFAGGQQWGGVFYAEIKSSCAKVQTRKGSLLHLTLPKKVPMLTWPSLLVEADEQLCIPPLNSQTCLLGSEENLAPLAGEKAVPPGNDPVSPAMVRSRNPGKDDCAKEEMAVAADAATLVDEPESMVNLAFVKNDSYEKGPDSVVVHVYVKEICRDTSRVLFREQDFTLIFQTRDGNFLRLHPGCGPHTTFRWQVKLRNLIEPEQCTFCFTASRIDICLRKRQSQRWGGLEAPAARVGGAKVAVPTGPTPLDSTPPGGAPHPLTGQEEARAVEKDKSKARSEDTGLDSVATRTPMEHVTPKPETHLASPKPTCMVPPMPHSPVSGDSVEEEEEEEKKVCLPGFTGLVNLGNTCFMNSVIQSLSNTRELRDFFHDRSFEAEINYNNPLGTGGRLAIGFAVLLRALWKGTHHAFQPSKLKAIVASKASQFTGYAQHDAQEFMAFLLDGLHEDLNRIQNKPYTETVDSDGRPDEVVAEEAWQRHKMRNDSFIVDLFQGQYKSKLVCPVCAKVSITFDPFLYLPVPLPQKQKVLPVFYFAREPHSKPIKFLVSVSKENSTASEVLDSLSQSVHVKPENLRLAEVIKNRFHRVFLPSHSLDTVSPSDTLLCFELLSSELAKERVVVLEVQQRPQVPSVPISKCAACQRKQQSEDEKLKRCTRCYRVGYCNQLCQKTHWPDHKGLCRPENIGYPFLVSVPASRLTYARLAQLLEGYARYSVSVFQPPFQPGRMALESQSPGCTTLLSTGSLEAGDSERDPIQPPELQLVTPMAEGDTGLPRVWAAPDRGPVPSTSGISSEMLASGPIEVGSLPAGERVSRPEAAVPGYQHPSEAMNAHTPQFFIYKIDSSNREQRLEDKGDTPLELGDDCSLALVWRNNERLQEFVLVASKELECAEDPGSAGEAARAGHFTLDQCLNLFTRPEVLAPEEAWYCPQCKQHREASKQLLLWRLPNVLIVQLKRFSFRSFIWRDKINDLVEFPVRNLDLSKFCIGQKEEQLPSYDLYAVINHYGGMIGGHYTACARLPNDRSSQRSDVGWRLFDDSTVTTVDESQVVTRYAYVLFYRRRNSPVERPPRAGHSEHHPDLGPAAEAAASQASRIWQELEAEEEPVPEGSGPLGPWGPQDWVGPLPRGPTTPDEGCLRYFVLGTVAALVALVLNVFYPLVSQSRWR
In short: (§1)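 HEK293T lysate in Tris/CHAPS/IGEPAL buffer with protease inhibitors (495 µg per sample) was given fragment at 200 µM or vehicle for 3 h, in triplicate. It then received Biotin-Ahx-Ub-VS at 0.5 µM final for 1 h. Labelled DUBs were NeutrAvidin-enriched, digested with LysC and trypsin, and run by diaPASEF LC-MS/MS. Values are average log2 fragment/vehicle ratios by unpaired t-test on global-median-normalised Spectronaut quantities of proteins with ≥2 unique peptides.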

USP24 = USP24 (UniProt Q9UPU5)
Sequence of USP24 (Q9UPU5 whole entry): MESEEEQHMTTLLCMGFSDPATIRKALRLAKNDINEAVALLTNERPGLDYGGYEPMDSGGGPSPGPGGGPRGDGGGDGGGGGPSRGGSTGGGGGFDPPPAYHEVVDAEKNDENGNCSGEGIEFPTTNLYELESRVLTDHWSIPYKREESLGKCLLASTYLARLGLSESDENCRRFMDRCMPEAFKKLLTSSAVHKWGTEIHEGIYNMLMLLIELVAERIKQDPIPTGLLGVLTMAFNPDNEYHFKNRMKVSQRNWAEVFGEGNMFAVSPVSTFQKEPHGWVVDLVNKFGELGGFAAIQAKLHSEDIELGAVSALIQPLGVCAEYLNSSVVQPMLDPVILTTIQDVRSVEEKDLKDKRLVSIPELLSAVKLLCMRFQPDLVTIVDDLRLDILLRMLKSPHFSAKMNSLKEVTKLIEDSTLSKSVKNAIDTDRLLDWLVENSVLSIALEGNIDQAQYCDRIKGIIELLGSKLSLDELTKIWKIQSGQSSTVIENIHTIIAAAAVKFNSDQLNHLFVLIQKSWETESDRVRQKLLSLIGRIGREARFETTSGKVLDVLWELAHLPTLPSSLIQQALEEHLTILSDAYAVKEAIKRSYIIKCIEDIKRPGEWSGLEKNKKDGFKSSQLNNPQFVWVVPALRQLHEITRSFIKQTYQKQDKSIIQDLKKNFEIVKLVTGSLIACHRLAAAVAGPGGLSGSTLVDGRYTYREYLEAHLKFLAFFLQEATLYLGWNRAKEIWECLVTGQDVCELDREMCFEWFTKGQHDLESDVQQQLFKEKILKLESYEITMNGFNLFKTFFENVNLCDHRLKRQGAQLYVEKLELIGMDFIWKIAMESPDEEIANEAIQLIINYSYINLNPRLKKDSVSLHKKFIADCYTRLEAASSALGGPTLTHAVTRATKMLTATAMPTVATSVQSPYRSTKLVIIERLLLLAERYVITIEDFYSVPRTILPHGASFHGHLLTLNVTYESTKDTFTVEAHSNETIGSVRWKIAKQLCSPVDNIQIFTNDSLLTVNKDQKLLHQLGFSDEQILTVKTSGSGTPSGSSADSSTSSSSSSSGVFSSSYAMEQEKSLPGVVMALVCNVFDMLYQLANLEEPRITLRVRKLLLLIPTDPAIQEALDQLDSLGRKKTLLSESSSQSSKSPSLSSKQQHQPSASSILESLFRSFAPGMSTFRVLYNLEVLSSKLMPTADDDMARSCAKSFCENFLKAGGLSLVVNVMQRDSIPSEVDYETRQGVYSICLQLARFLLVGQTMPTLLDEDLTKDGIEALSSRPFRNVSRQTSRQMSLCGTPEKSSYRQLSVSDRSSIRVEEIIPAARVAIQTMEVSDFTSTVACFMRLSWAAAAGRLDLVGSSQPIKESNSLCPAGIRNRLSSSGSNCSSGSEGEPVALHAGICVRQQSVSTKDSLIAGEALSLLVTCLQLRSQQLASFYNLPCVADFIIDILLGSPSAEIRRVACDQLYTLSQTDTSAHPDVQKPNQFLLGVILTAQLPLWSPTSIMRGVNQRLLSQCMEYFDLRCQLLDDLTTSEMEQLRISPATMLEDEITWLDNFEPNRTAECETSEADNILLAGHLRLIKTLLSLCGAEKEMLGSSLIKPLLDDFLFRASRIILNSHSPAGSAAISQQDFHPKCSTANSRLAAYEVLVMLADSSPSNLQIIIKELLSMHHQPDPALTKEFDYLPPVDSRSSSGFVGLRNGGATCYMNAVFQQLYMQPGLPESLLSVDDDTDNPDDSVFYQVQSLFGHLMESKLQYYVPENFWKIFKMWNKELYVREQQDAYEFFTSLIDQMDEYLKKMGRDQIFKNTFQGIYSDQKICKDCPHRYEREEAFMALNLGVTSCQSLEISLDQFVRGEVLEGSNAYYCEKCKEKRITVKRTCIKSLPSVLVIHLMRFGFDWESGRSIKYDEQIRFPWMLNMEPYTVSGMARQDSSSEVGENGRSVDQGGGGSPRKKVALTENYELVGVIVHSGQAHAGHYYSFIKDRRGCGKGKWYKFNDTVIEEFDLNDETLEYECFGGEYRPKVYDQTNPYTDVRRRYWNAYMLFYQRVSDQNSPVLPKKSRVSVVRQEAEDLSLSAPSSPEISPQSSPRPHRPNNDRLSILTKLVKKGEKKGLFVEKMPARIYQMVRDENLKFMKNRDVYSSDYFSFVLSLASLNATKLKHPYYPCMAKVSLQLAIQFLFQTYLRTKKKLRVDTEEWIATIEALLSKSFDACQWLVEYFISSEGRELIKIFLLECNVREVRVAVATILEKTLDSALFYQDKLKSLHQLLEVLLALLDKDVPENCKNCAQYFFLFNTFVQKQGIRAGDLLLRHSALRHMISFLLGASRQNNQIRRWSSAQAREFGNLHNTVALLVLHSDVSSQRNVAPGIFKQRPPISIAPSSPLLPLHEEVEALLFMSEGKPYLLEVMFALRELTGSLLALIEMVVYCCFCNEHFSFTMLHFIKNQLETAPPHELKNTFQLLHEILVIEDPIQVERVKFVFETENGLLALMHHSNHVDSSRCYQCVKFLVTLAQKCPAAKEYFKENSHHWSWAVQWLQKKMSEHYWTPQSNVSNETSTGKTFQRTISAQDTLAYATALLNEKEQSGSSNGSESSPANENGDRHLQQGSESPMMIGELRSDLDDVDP
In short: as §1

USP25 = molecular target: T2, USP25 (UniProt Q9UHP3)
T2 sequence (whole entry): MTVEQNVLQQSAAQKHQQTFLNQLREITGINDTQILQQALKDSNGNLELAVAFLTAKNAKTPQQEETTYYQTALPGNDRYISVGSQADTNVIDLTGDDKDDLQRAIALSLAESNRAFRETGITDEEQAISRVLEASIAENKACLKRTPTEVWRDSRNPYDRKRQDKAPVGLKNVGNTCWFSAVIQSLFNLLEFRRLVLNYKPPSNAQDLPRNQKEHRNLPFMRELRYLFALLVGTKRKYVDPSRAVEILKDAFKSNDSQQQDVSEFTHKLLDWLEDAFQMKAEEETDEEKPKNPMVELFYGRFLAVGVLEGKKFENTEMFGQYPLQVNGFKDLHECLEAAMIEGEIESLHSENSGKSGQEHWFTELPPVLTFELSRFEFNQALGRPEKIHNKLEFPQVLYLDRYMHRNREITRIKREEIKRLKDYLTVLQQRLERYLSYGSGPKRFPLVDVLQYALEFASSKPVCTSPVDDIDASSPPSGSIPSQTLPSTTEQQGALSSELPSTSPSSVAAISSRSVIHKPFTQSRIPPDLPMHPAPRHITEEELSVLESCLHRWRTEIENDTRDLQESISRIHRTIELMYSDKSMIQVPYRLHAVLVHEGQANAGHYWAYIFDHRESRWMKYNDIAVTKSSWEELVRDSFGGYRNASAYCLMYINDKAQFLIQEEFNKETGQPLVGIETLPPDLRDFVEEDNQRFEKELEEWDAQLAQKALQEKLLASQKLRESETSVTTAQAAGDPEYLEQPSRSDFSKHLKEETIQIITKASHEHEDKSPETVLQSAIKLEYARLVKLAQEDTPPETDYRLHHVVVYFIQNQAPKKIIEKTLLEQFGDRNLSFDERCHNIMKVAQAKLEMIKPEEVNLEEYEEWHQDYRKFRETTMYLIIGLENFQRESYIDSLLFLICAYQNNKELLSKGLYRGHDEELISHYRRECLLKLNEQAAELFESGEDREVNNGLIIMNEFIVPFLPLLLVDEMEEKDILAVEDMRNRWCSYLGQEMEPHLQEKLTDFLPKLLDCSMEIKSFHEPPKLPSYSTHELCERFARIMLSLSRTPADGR
In short: as §1

USP28 = molecular target: T3, USP28 (UniProt Q96RU2)
T3 sequence (whole entry): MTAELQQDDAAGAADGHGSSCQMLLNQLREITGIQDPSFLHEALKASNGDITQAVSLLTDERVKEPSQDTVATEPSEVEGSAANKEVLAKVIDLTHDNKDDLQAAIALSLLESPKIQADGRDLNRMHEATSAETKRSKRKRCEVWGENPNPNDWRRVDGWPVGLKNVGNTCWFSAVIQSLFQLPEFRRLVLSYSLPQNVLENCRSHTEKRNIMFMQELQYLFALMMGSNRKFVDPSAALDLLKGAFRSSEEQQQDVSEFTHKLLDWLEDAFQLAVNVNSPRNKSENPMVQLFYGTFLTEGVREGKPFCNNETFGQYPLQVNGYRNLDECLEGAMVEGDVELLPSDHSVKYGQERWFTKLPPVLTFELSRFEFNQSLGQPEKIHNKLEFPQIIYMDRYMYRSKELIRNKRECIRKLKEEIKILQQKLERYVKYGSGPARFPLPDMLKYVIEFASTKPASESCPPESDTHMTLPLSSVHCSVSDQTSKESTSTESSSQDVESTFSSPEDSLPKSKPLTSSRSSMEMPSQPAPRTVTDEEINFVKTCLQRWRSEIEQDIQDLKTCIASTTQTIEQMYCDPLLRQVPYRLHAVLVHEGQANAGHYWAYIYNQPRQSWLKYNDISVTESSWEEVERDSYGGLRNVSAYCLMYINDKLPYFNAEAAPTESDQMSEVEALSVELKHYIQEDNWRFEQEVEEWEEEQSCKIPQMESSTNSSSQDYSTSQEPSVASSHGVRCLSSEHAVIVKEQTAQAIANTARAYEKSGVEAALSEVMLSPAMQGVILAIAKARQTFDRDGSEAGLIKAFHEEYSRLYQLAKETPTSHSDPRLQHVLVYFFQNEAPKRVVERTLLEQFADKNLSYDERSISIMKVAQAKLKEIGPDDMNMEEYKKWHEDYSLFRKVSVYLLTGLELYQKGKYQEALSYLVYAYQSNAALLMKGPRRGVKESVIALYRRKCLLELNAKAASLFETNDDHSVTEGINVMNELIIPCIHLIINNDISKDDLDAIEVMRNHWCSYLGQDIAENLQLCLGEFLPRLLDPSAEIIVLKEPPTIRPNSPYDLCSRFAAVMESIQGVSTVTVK
In short: as §1

SMILES: Cn1cc(CN(Cc2ccc(Cl)cc2)C(=O)CCl)cn1
- log2 ratio of Biotin-Ahx-Ub-VS probe labelling (USP19): -0.653
- log2 ratio of Biotin-Ahx-Ub-VS probe labelling (USP24): -1.49 (active)
- log2 ratio of Biotin-Ahx-Ub-VS probe labelling (USP25): -0.161
- log2 ratio of Biotin-Ahx-Ub-VS probe labelling (USP28): -0.648
